Assay results as given in PubChem BioAssay AID1159580 (chemical genetic matrix, 2015).
Screen size: about 5,500 compounds; about 2,000 (36%) were called active. Roughly 18% stayed inconclusive and do not appear here. No stated cut-off is given here; in the data, active means normalized growth mostly below about 0.91 (no sharp cut-off); inconclusive means no clear call, values can overlap the other calls; inactive means mostly above about 0.92. The list shows a part of the results.

Assay: chemical genetic growth profiling, strain panel (AID 1159580);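 further: tested at 20 µM; growth read once vehicle control cultures reached saturation at 30 °C; 1 = growth at the plate median or of vehicle wells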
Details: S. cerevisiae deletion strains, growth OD

Measured: normalized growth

C/C=C1\C(=O)CC2C3CCC4=CC(=O)CC[C@]4(C)C3CC[C@]12C (stereo not given in full)
inactive: locus YAL013W, strain DEP1, stronger effect = lower value 0.978 | locus YAL040C, strain CLN3, stronger effect = lower value 0.975 | locus YCL061C, strain MRC1 (second series), stronger effect = lower value 1 | locus YDR363W, strain ESC2, stronger effect = lower value 0.996 | locus YER002W, strain NOP16, stronger effect = lower value 0.974 | locus YGR078C, strain PAC10, stronger effect = lower value 0.924 | locus YMR307W, strain GAS1, stronger effect = lower value 1.01 | locus YNL128W, strain TEP1, stronger effect = lower value 0.938 | locus YNL175C, strain NOP13, stronger effect = lower value 0.956 | locus YNL197C, strain WHI3, stronger effect = lower value 0.978 | locus YNL224C, strain SQS1, stronger effect = lower value 0.99 | locus YNL322C, strain KRE1, stronger effect = lower value 1.01 | locus YPL055C, strain LGE1, stronger effect = lower value 0.992
active: locus YNL153C, strain GIM3, stronger effect = lower value 0.774 | locus YOR083W, strain WHI5 (second series), stronger effect = lower value 0.743

CC(=O)O[C@@H]1C[C@@]2(C)C(CC[C@@H]2C(C)=O)C2CCC3=CC(=O)CC[C@]3(C)C21 (stereo not given in full)
inactive: locus YAL021C, strain ccr4, stronger effect = lower value 0.996 | locus YAL026C, strain drs2, stronger effect = lower value 1.03 | locus YAL030W, strain snc1, stronger effect = lower value 1.01 | locus YBL061C, strain skt5, stronger effect = lower value 1.01 | locus YBR009C, strain hhf1, stronger effect = lower value 1.06 | locus YBR023C, strain chs3, stronger effect = lower value 1 | locus YBR171W, strain sec66, stronger effect = lower value 0.964 | locus YBR231C, strain swc5, stronger effect = lower value 1.02 | locus YBR279W, strain paf1, stronger effect = lower value 1 | locus YCL011C, strain gbp2, stronger effect = lower value 1.02 | locus YCL016C, strain dcc1, stronger effect = lower value 1.02 | locus YCL061C, strain MRC1, stronger effect = lower value 1.01 | locus YCL069W, strain vba3, stronger effect = lower value 1.02 | locus YCR088W, strain abp1, stronger effect = lower value 1.02 | locus YDL005C, strain med2, stronger effect = lower value 1.01 | locus YDL040C, strain nat1, stronger effect = lower value 1.01 | locus YDR001C, strain nth1, stronger effect = lower value 0.997 | locus YDR069C, strain doa4, stronger effect = lower value 1.02 | locus YDR137W, strain rgp1, stronger effect = lower value 0.974 | locus YDR159W, strain sac3, stronger effect = lower value 1.02 | locus YDR195W, strain ref2 1.06 | locus YDR297W, strain sur2, stronger effect = lower value 1.01 | locus YDR334W, strain swr1, stronger effect = lower value 1.03 | locus YDR335W, strain msn5, stronger effect = lower value 1 | locus YDR392W, strain spt3, stronger effect = lower value 0.863 | locus YEL003W, strain gim4, stronger effect = lower value 1.02 | locus YEL037C, strain rad23, stronger effect = lower value 1.01 | locus YEL061C, strain CIN8 (second series), stronger effect = lower value 1.02 | locus YER015W, strain faa2, stronger effect = lower value 1.01 | locus YER016W, strain bim1, stronger effect = lower value 1.02 | locus YER111C, strain swi4, stronger effect = lower value 1.01 | locus YER155C, strain BEM2 (second series), stronger effect = lower value 1.04 | locus YFR010W, strain ubp6, stronger effect = lower value 1.02 | locus YGL167C, strain pmr1, stronger effect = lower value 1.02 | locus YGL173C, strain kem1, stronger effect = lower value 1.03 | locus YGL227W, strain vid30, stronger effect = lower value 1.01 | locus YGL240W, strain doc1, stronger effect = lower value 1.04 | locus YGL253W, strain hxk2, stronger effect = lower value 1 | locus YHR013C, strain ard1, stronger effect = lower value 0.974 | locus YHR027C, strain rpn1, stronger effect = lower value 1.01 | locus YHR030C, strain SLT2, stronger effect = lower value 0.967 | locus YHR079C, strain IRE1, stronger effect = lower value 0.985 | locus YHR142W, strain chs7, stronger effect = lower value 0.947 | locus YJL092W, strain hpr5, stronger effect = lower value 1.01 | locus YJL095W, strain BCK1 (second series), stronger effect = lower value 1.02 | locus YJL095W, strain BCK1, stronger effect = lower value 0.997 | locus YJL115W, strain asf1, stronger effect = lower value 1.01 | locus YJL129C, strain trk1, stronger effect = lower value 0.95 | locus YJL154C, strain vps35, stronger effect = lower value 1.01 | locus YJL164C, strain tpk1, stronger effect = lower value 0.985 | locus YJL166W, strain qcr8, stronger effect = lower value 1.01 | locus YJL187C, strain SWE1, stronger effect = lower value 1.01 | locus YJR066W, strain TOR1, stronger effect = lower value 0.953 | locus YKL160W, strain elf1, stronger effect = lower value 0.965 | locus YKR026C, strain gcn3, stronger effect = lower value 1.01 | locus YKR091W, strain srl3, stronger effect = lower value 1.01 | locus YLL001W, strain dnm1, stronger effect = lower value 1.02 | locus YLL026W, stronger effect = lower value 1.02 | locus YLL041C, strain sdh2, stronger effect = lower value 1 | locus YLR027C, strain aat2, stronger effect = lower value 0.998 | locus YLR113W, strain HOG1, stronger effect = lower value 1.02 | locus YLR221C, strain rsa3, stronger effect = lower value 0.969 | locus YLR258W, strain gsy2, stronger effect = lower value 1.04 | locus YLR262C, strain YPT6 (second series), stronger effect = lower value 0.964 | locus YLR320W, strain mms22, stronger effect = lower value 0.97 | locus YLR342W, strain FKS1, stronger effect = lower value 1.02 | locus YLR357W, strain rsc2, stronger effect = lower value 1.03 | locus YLR370C, strain arc18, stronger effect = lower value 1 | locus YLR384C, strain iki3, stronger effect = lower value 1.01 | locus YML120C, strain ndi1, stronger effect = lower value 0.981 | locus YMR058W, strain fet3, stronger effect = lower value 1.01 | locus YMR125W, strain sto1, stronger effect = lower value 1.02 | locus YMR129W, stronger effect = lower value 1.01 | locus YMR205C, strain PFK2, stronger effect = lower value 1.05 | locus YMR231W, strain pep5, stronger effect = lower value 1.02 | locus YNL071W, strain lat1, stronger effect = lower value 0.97 | locus YNL183C, strain NPR1, stronger effect = lower value 0.984 | locus YNL209W, strain ssb2, stronger effect = lower value 1 | locus YNL248C, strain rpa49, stronger effect = lower value 0.953 | locus YNL322C, strain KRE1 (second series), stronger effect = lower value 1.01 | locus YNR049C, strain mso1, stronger effect = lower value 1.01 | locus YOR001W, strain rrp6, stronger effect = lower value 0.947 | locus YOR070C, strain gyp1, stronger effect = lower value 1.01 | locus YOR080W, strain dia2, stronger effect = lower value 1.01 | locus YOR083W, strain WHI5, stronger effect = lower value 0.953 | locus YOR106W, strain vam3, stronger effect = lower value 0.974 | locus YOR231W, strain MKK1, stronger effect = lower value 0.979 | locus YOR265W, strain rbl2, stronger effect = lower value 1 | locus YOR270C, strain vph1, stronger effect = lower value 0.999 | locus YOR290C, strain snf2, stronger effect = lower value 0.98 | locus YPL051W, strain arl3, stronger effect = lower value 0.976 | locus YPL078C, strain atp4, stronger effect = lower value 0.97 | locus YPL106C, strain sse1, stronger effect = lower value 1.03 | locus YPL240C, strain hsp82, stronger effect = lower value 0.984 | locus YPL256C, strain CLN2, stronger effect = lower value 0.973
